# Screen size: about 370,000 compounds; about 2,300 (0.62%) were called active. What follows is part of a selection rich in actives, with near analogues and random picks from the rest. Unmarked numbers belong to inactive results.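 How the source made its calls: active means lowest replicate activation of at least 40%, so every replicate reaches that level; inactive means the rest.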
# Experiment: GLuc luminescence reporter in INS-1E cells, primary screen for activators of glucose-dependent secretion of insulin (AID 743287);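 further: 0% = median of neutral control wells and 100% = median of IBMX positive control wells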
# Conditions: INS-1E GLuc reporter insulin secretion, 2-3 h, at 16.6 µM, stronger effect = higher value
row,Structure (SMILES),activation
1,O=S(=O)(NCCc1ccc(Cl)cc1)c1cccs1,-20.9%
2,COc1ccccc1CNC(=O)CCCn1c(=O)c2ccccc2n(CC(=O)NC2CCCC2)c1=O,-9.86%
3,COc1ccc(CCNC(=O)CSc2nnc3ccc(-c4ccncc4)nn23)cc1,4.35%
4,CCCN1Cc2cccc(C(=O)NCc3ccccc3)c2C1=O,72.4% (active)
5,O=C1[C@H](Cc2ccc(C(F)(F)F)cc2)CCn2nncc2COC[C@@H]2CCCCN12,1.36%
6,Cc1ccccc1NC(=O)COc1cccc2c1CCNC2=O,23.1%
7,CCCNC(=O)N(C)C[C@H]1Oc2cc(C3=CCCCC3)ccc2S(=O)(=O)N([C@H](C)CO)C[C@H]1C,-12.1%
8,NC(=O)c1oc2ccccc2c1NC(=O)Cc1ccccc1,9.27%
9,CN1C(=O)c2cc(NC(=O)c3ccno3)ccc2OC[C@H]2O[C@@H](CC(=O)NCC(F)(F)F)CC[C@@H]21,19.2%
10,c1ccc(CCN2CN=C(Nc3nc4ccccc4o3)NC2)cc1,-24.2%
11,Cc1ccc(C)c(NC(=O)NNC(=O)c2ccc3ccccc3c2O)c1,-0.162%
12,CCOc1ccc(CCNC(=O)COC(=O)CCS(=O)(=O)c2ccc(C)cc2)cc1OCC,54.2% (active)
13,COc1ccc2c3c([nH]c2c1)[C@@H](CO)N(C(=O)C1CC1)CC31CCN(C(=O)c2ccncc2)CC1,1.51%
14,Cc1cc(NC(C)C)n2c(nc3ccccc32)c1C#N,4.84%
15,COc1ccc(OC)c(NC(=O)c2cnn(-c3ccccc3Cl)c2NC(=O)c2ccco2)c1,-0.082%
16,C[C@H]1CN(C)C(=O)c2cccc(N(C)C)c2O[C@@H]1CN(C)C,-6.84%
17,OC(c1ccccc1)(c1ccccc1)C1CCN(CCCOc2ccc(-c3ccsc3)cc2)CC1,83.7% (active)
18,CCOC(=O)c1oc2ccccc2c1NC(=O)c1cccs1,77.1% (active)
19,COc1ccc(S(=O)(=O)N(C)C)cc1NC(=O)COC(=O)c1n[nH]c2ccccc12,-5.72%
20,COc1cc2c(cc1OC)/C(=C/C(=O)c1ccc(NC(C)=O)cc1)NCC2,70% (active)

row,Structure (SMILES),activation
1,COc1ccc(CN2CCOC2=O)cc1OC,59.2% (active)
2,CCOC(=O)c1sc2nc(C)nc(Nc3ccc(OC)c(OC)c3)c2c1C,15.4%
3,CCC(=O)N1C[C@@H](C)[C@H](OC)CN(C)C(=O)c2ccc(NC(=O)C3CCOCC3)cc2OC[C@@H]1C,8.65%
4,COc1ccc(CCNS(=O)(=O)c2ccc(Cl)s2)cc1OC,40.9% (active)
5,NCCCNC(=S)NCCCN(Cc1ccc(Cl)cc1)c1ccc(Br)cn1,57.1% (active)
6,COc1ccc(CN(C)C[C@H]2OCCCC[C@H](C)Oc3ccc(NS(=O)(=O)c4ccc(C)cc4)cc3C(=O)N([C@@H](C)CO)C[C@H]2C)cc1,-29.4%
7,COc1ccc(S(=O)(=O)N(C)C[C@H]2Oc3ccc(NS(=O)(=O)c4ccc(F)cc4)cc3C(=O)N([C@H](C)CO)C[C@H]2C)cc1,-11.6%
8,Cc1onc(-c2c(F)cccc2Cl)c1C(=O)Nc1cccc(S(=O)(=O)N2CCCCC2)c1,-9.79%
9,O=C(COC(=O)c1cccc(Br)c1)Nc1cccc2c1C(=O)c1ccccc1C2=O,98% (active)
10,C[C@H]1CN([C@@H](C)CO)C(=O)c2cccc(NC(=O)Nc3ccc(F)cc3)c2O[C@H]1CN(C)S(=O)(=O)c1cn(C)cn1,6.95%
11,Cc1cc(N/C=C\C(=O)c2ccc(Cl)c(Cl)c2)no1,76.1% (active)
12,CCC(=O)N(C)C[C@@H]1Oc2ncc(C#Cc3ccccc3)cc2C(=O)N([C@@H](C)CO)C[C@H]1C,-1.97%
13,O=C(COC(=O)Cn1cnc2ccccc21)Nc1cccc2c1C(=O)c1ccccc1C2=O,4.13%
14,Cc1ccc(-c2ccc3c(c2)O[C@@H](CN(C)C(=O)NC(C)C)[C@@H](C)CN([C@H](C)CO)S3(=O)=O)cc1,4.12%
15,Cc1cccc(C)c1NC(=O)C1CCCN1C(=O)OC(C)(C)C (stereo not given),2.21%
16,CCN(CCO)C(=S)Nc1cc(C(=O)OC)ccc1C(=O)OC,18%
17,NC(Cc1ccc(F)cc1)c1csc(Nc2nncc3ccccc23)n1 (stereo not given),-32.2%
18,COc1cccc(NC(=O)N[C@H]2C=C[C@@H](CC(=O)Nc3ccc(-c4ccccc4)cc3)O[C@@H]2CO)c1,58.9%
19,Cc1noc(C)c1NC(=O)N(C)C[C@@H]1OCCCC[C@@H](C)Oc2ccc(NC(=O)C3CCCCC3)cc2C(=O)N([C@@H](C)CO)C[C@H]1C,-7.43%
20,COc1ccc(CCNC(=O)C(=O)NCc2ccccc2C)cc1OC,30.4%
